A short description of assay [1]: BSK_BT_PBMCCytotoxicity: PBMC Cytotoxicity Assessment in the BioMAP Diversity Plus: BT Assay (AID 2284225).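 Further: PBMC viability measured by Alamar Blue dye reduction fluorescence.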 The note with it: primary human B cells with PBMC. An outline of the steps:
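Primary human co-culture of B cells and PBMC, pre-dosed 1 h then activated with SEB and TSST-1. Cytotoxicity is taken from Alamar Blue dye reduction, added for 6 h at the end of a 90 h incubation.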

Read-out in assay [2]: Secreted IgG (sIgG), gene 3500
Description: BSK_BT_sIgG: BioMAP Diversity Plus: BT Assay for Secreted IgG (sIgG) Biomarker Activity (AID 2284226). The note with it: primary human B cells with PBMC. An outline of the steps:
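In this multiplexed co-culture system, ELISA quantifies sIgG 24 h post-treatment. Endpoint analysis uses positive fitting direction, DMSO negative control.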

Read-out in assay [3]: Interleukin 6 (IL6), IL6 (gene 3569)
Description: BSK_BT_xIL6: BioMAP Diversity Plus: BT Assay for Interleukin 6 (IL6) Biomarker Activity (AID 2284228). The conditions noted are these: primary human B cells with PBMC. A digest of the protocol:
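IL-6 secretion measured (Luminex xMAP) in human primary B cell + PBMC co-culture at 24 h of chemical exposure; DMSO served as negative control and activity baseline, with curves fitted for increase.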

Read-out in assay [4]: Interleukin 17A (IL17A), IL17A (gene 3605)
Description: BSK_BT_xIL17A: BioMAP Diversity Plus: BT Assay for Interleukin 17A (IL17A) Biomarker Activity (AID 2284229). The conditions noted are these: primary human B cells with PBMC. A digest of the protocol: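 Human primary B cells plus PBMC, treated 24 h with chemicals; supernatant IL-17A quantified on Luminex xMAP beads. Gain of signal over DMSO control scored as activity.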

A short description of assay [5]: IUF_NPC1a_proliferation_area_72hr: Leibniz Research Institute for Environmental Medicine (IUF) 72-hour Neural Progenitor Cell Proliferation Area Assay (NPC1a) (AID 2284208). A digest of the protocol:
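Measured in 3D suspension: each well held one primary hNPC sphere grown with EGF and FGF at pH 7.2-7.6. Compound stayed on for 72 h, then area was imaged; spheres lacking growth factors defined reduced proliferation.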

Assay [6] is described as follows: IUF_NPC1_viability_72hr: Viability Assessment at 72 hours in the Leibniz Research Institute for Environmental Medicine (IUF) Neural Progenitor Cell Proliferation Assay (NPC1) (AID 2284209). An outline of the steps: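 Three-day continuous exposure of human neural progenitor spheres under EGF/FGF-driven proliferation; cell viability scored by alamar blue signal versus DMSO.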

Assay [7] is described as follows: CCTE_Mundy_HCI_Cortical_Synap_Neur_Matur_NeuriteSpotCountPerNeuriteLength: CCTE's Synaptogenesis and Neurite Maturation Assay in rat cortical cells for Neurite Spot Count per Neurite Length, Mundy Lab (AID 2284210). An outline of the steps: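 Read-out: synaptophysin puncta counted along MAP2-stained neurites, normalised to neurite length, by automated high-content imaging. Rat cortical cells; AraC DIV 5; chemical dosing DIV 7; termination DIV 12. DMSO baseline.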

Assay [8] can be described thus: CCTE_Mundy_HCI_Cortical_NOG_NeuriteLength: CCTE's Neurite Outgrowth Assay in rat cortical cells for Neurite Length, Mundy Lab (AID 2284213). An outline of the steps: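 First, rat primary cortical cells were plated and, 2 h later, given test chemical as a 1/10 dilution. Finally, βIII-tubulin immunostaining enabled automated imaging of neurite length.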
Assay [9] can be described thus: CCTE_Mundy_HCI_Cortical_Synap_Neur_Matur_NeuriteLength: CCTE's Synaptogenesis and Neurite Maturation Assay in rat cortical cells for Neurite Length, Mundy Lab (AID 2284214). A digest of the protocol: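 DMSO-normalised neurite length, from high-content imaging of anti-MAP2-stained rat cortical cells fixed at DIV 12. Glia were suppressed with AraC (DIV 5) before chemical exposure from DIV 7.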

The nature of assay [10]: CCTE_Mundy_HCI_Cortical_Synap_Neur_Matur_NeuriteSpotCountPerNeuron: CCTE's Synaptogenesis and Neurite Maturation Assay in rat cortical cells for Neurite Spot Count per Neuron Count, Mundy Lab (AID 2284215). An outline of the steps:
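Developing rat cortical neurons, with glia suppressed by AraC, are exposed to chemicals from DIV 7 to DIV 12. Automated fluorescence imaging of MAP2-labelled neurites and synaptophysin puncta yields a count per neuron, normalised against DMSO wells.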

The nature of assay [11]: TAMU_PeakParms_SingleDonor1434_Chronotropy: Texas A&M University (TAMU) 1.5-hr Human Induced Pluripotent Stem Cell (iPSC)-derived Cardiomyocytes Calcium (Ca+2) Flux Assay for Cardiotoxicity: Chronotropy (changes in peak frequency) (AID 2284217). The note with it: actives raise or lower the signal. An outline of the steps: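 Beat frequency of single-donor iPSC cardiomyocytes was recorded through a calcium-sensitive dye 1.5 hours after exposure to four concentrations up to 100 uM. An EC05 point of departure was derived.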

A short description of assay [12]: CCTE_Mundy_HCI_Cortical_Synap_Neur_Matur_SynapseCount: CCTE's Synaptogenesis and Neurite Maturation Assay in rat cortical cells for Synapse Count, Mundy Lab (AID 2284218). A digest of the protocol: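 Endpoint: synapses/neuron by HCI (synaptophysin puncta on MAP2-labelled neurites, Hoechst nuclei). Rat primary cortical cells, AraC DIV 5, dosed DIV 7, fixed DIV 12; DMSO negative control.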

A short description of assay [13]: CCTE_Mundy_HCI_hN2_NOG_NeuriteCount: CCTE's Neurite Outgrowth Assay in human hN2 cells for Neurite Count, Mundy Lab (AID 2284219; active means hit-call score of the fitted dose curve at least 0.9, where 1 is the maximum). A digest of the protocol:
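In this morphology assay, hNP1-derived neurons received test chemical 2 h post-plating and were fixed two days later in warm paraformaldehyde/sucrose containing Hoechst 33342. Neurites, labelled by rabbit anti-βIII-tubulin (1:800) and Alexa Fluor-488 (1:500), were counted automatically.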

The nature of assay [14]: CCTE_Mundy_HCI_hN2_NOG_NeuriteLength: CCTE's Neurite Outgrowth Assay in human hN2 cells for Neurite Length, Mundy Lab (AID 2284220; active means hit-call score of the fitted dose curve at least 0.9, where 1 is the maximum). A digest of the protocol: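 Read-out is neurite length from high-content imaging of βIII-tubulin/Alexa Fluor-488-labelled neurons, referenced to DMSO controls.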
Assay [15] can be described thus: CCTE_Mundy_HCI_Cortical_Synap_Neur_Matur_CellBodySpotCount: CCTE's Synaptogenesis and Neurite Maturation Assay in rat cortical cells for Cell Body Spot Count, Mundy Lab (AID 2284223). An outline of the steps: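 Chemicals were applied to AraC-treated rat primary cortical cells at DIV 7 and measured at DIV 12. Fixed cells were labelled for MAP2, synaptophysin and nuclei, and high-content imaging gave cell body synaptophysin spot counts per neuron relative to DMSO.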

Assay [16] can be described thus: CCTE_Mundy_HCI_hNP1_Pro_ResponderAvgInten: CCTE's Proliferation Assay in human neuroprogenitor cells, Mundy Lab (AID 2284224; active means hit-call score of the fitted dose curve at least 0.9, where 1 is the maximum;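 further: human neural progenitor cells hNP1 derived from WA09 embryonic stem cells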). A digest of the protocol:
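Proliferation read as average intensity of BrdU-positive cells, imaged at 26.25 h post-dosing: chemical exposure started after 40–44 h culture, BrdU during final 4 h, paraformaldehyde fixation. Positive-direction fit relative to DMSO.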

For 25 compounds, outcome and AC50 results are on record in PubChem BioAssay (EPA / NIEHS).

“And” between values parts separate entries of the source, which are not always exact repeats. Equal entries are not always repeated. Inconclusive results are not listed. The source made the active and inactive calls. How the source made its calls, unless noted: active means hit-call score of the fitted dose curve at least 0.9, where 1 is the maximum; inactive means score below 0.9.

Regarding `O=C1OC2(c3ccccc31)c1cc(I)c(O)c(I)c1Oc1c2cc(I)c(O)c1I`, the result in assay [1], in assay [2], in assay [3] and in [4] was inactive.
For `CC(=O)Nc1ccc(O)cc1`, the compound was classed as inactive in [5], in assay [6], in [7], in [8], in assay [9] and in assay [10]. For the same compound, the outcome in assay [11], in [12], in assay [13], in [14], in assay [15] and in assay [16] was inactive.
On to `O=C(CC(=O)C(F)(F)C(F)(F)C(F)(F)F)c1cccs1`, for which the result in assay [16] was inactive. The AC50 is 45 µM (active) and 39 µM (active) in assay [1]; 19 µM (active) and 20.1 µM (active) in [2]; 29.8 µM (active) and 22.1 µM (active) in assay [3]; 30 µM (active) and 24.5 µM (active) in assay [4].
As for `Cc1cccc2c1ccc1ccccc12`, the result in [1] and in assay [4] was inactive. Moreover, the half-maximal activity concentration (AC50) in assay [2] is 26.6 µM (active); in assay [3], 0.157 µM (active).
For `Clc1ccc(Nc2nnc(Cc3ccncc3)c3ccccc23)cc1`, the outcome in assay [1] and in [4] was inactive. Moreover, the values for the half-maximal activity concentration (AC50) in assay [2] and in [3] were 6.52 µM (active) and 8.4 µM (active), respectively.
`Cc1ccc(N=Nc2c(O)ccc3ccccc23)c(C)c1`: the result in [1], in assay [3] and in assay [4] was inactive. For the same compound, in [2], the concentration at half-maximal activity (AC50) is 10 µM (active).
As to `O=C(NO)c1ccccc1`, the result in assay [1] and in [2] was inactive. The AC50 is 4.24 µM (active) in assay [3] and 8.55 µM (active) in assay [4].
Turning to `O=P(O)(O)CCC(F)(F)C(F)(F)C(F)(F)C(F)(F)C(F)(F)C(F)(F)C(F)(F)C(F)(F)F`, the result in [1], in assay [2], in assay [3] and in assay [4] was inactive.
Turning to `COCN(COC)c1nc(N(COC)COC)nc(N(COC)COC)n1`, the result in [1], in [2], in assay [3] and in [4] was inactive.
With `CC(C)(C)c1ccc(O)c(O)c1`, the half-maximal activity concentration (AC50) is 25.2 µM (active) in assay [1], 31.4 µM (active) in [2], 25.3 µM (active) in [3] and 16.5 µM (active) in assay [4].
As for `Cc1ccc(C(=O)c2ccccc2)cc1`, the result in assay [1], in [2], in assay [3] and in assay [4] was inactive.
For the compound `Oc1cc2ccccc2cc1O`, the result in assay [1], in assay [2], in assay [3] and in assay [4] was inactive.
For `COc1cccc(O)c1`, the result in assay [1], in assay [2], in assay [3] and in assay [4] was inactive.
On to `O=S(=O)(O)C(F)(F)C(F)(F)C(F)(F)C(F)(F)C(F)(F)C(F)(F)C(F)(F)C(F)(F)C(F)(F)C(F)(F)F`, for which the result in assay [1], in assay [2], in [3] and in assay [4] was inactive.
Turning to `COC1=CC(=O)C[C@@H](C)[C@]12Oc1c(Cl)c(OC)cc(OC)c1C2=O`, the outcome in assay [1], in assay [3] and in [4] was inactive. Further, in [2], the AC50 is 30.9 µM (active).
On to `C=CC(=O)OCCC(F)(F)C(F)(F)C(F)(F)C(F)(F)C(F)(F)C(F)(F)C(F)(F)C(F)(F)F`, for which the outcome in assay [1], in assay [2], in assay [3] and in assay [4] was inactive.
On to `CN(C)c1ccc(C(=C2C=CC(=[N+](C)C)C=C2)c2ccccc2)cc1`, for which the AC50 in assay [1] was 0.993 µM (active); in assay [2], 0.227 µM (active); in assay [3], 1.13 µM (active); in [4] it was 0.28 µM (active).
With `C=CC(C)(CCC=C(C)C)OC(C)=O` (centres undefined), the outcome in assay [1], in [2], in assay [3] and in [4] was inactive.
With `CN(CCO)S(=O)(=O)C(F)(F)C(F)(F)C(F)(F)C(F)(F)C(F)(F)C(F)(F)C(F)(F)C(F)(F)F`, the result in [1], in assay [2], in assay [3] and in assay [4] was inactive.
In the case of `CC1=NN(c2ccccc2)C(=O)C1`, the outcome in assay [1], in [2] and in assay [4] was inactive. The AC50 in assay [3] was 3.91 µM (active).
As to `C=COC(=O)C(C)(C)CCCCCC`, the result in assay [1], in [2], in assay [3] and in assay [4] was inactive.
In the case of `O=C(NCc1ncc(C(F)(F)F)cc1Cl)c1c(Cl)cccc1Cl`, in [1], the result was inactive. For the same compound, the values for the AC50 in [2], in assay [3] and in assay [4] were 9.52 µM (active), 20 µM (active) and 15.5 µM (active), respectively.
As to `O=C1c2ccc(O)c(O)c2C(=O)c2c(O)ccc(O)c21`, the result in assay [1], in [2], in assay [3] and in assay [4] was inactive.
In the case of `O=C(O)C(F)(F)OC(F)(F)C(F)(F)OC(F)(F)C(F)(F)OC(F)(F)C(F)(F)C(F)(F)C(F)(F)F`, the result in assay [1] was inactive. The concentration at half-maximal activity (AC50) in assay [2] is 42.5 µM (active) and 34.9 µM (active); in [3], 43.1 µM (active) and 52.8 µM (active); in [4], 41.8 µM (active) and 51.3 µM (active).
In the case of `C=CC(=C)CC/C=C(\C)CCC=C(C)C`, the outcome in assay [1], in assay [2], in [3] and in assay [4] was inactive.

By AC50 is commonly meant the midpoint of the concentration-response curve, whichever way the signal moves.
